Measurements from PubChem BioAssay (NCATS).
Results filed as inconclusive are left out. Calls of active or inactive are those of the source. Calls follow the shape of the dose curve; as a rule, active = well fitted inhibition curve with a large enough effect; inconclusive = small, poorly fitted or top-dose-only effect; inactive = flat fitted curve, though single readings scatter.
% is scaled to controls: 0 for no effect and ±100 for the full control effect; potency is read from the fitted curve at half-maximal effect.

What follows are molecules tested against Phospholipid hydroperoxide glutathione peroxidase GPX4 (Homo sapiens) (UniProt P36969) (assay: Primary qHTS Assay for Inhibitors of Recombinant Selenoprotein Glutathione Peroxidase 4 (GPX4) (AID 1845192; also: nearly all actives have a fitted effect of over 65% in size)). Conditions: recombinant GPX4, GR-coupled NADPH fluorescence, 15 min; series mostly up to 50 µM; activity change, negative = inhibition: at the top concentration.
Sequence of Phospholipid hydroperoxide glutathione peroxidase GPX4 (Homo sapiens) (P36969 whole entry, looked up): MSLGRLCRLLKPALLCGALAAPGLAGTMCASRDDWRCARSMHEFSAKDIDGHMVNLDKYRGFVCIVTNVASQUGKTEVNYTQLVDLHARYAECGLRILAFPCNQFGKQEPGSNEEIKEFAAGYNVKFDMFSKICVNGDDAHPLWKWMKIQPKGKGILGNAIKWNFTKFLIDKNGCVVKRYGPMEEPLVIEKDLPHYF
In short: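 NADPH consumption, followed by fluorescence at 340/450 nm between 0 and 15 min, reports GPX4 activity via coupled glutathione reductase (100 nM). Enzyme 200 nM was pre-exposed to compound 30 min; 0.5 mM cumene hydroperoxide and 1 mM GSH served as substrates.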
In the case of CC(CCc1ccc(O)cc1)NCC(O)c1ccc(O)cc1 (configuration not stated), the “outcome” value is reported as “inactive”. In the case of Cc1cc(-c2ccc(N=Nc3ccc4c(S(=O)(=O)O)cc(S(=O)(=O)O)c(N)c4c3O)c(C)c2)ccc1N=Nc1ccc2c(S(=O)(=O)O)cc(S(=O)(=O)O)c(N)c2c1O, the “activity change, negative = inhibition” value is reported as -13.8% (inactive). For CC1(O)CCC(C(C)(C)O)CC1 (configuration not stated), the “activity change, negative = inhibition” value was 2.59% (inactive). C[N@+]12CCCC[C@@H]1CCC(=C(c1cccs1)c1cccs1)C2 was tested, and the “activity change, negative = inhibition” value was -14% (inactive). COc1cc(C)c(/C=C/C(C)=C/C=C/C(C)=C/C(=O)O)c(C)c1C was tested, and the Potency was 16.1 µM (active). In the case of NC[C@@H]1O[C@H](O[C@H]2[C@@H](O)[C@H](O[C@@H]3[C@@H](O)[C@H](N)C[C@H](N)[C@H]3O[C@H]3O[C@H](CO)[C@@H](O)[C@H](O)[C@H]3N)O[C@@H]2CO)[C@H](N)[C@@H](O)[C@@H]1O, the outcome is reported as “inactive [at 0.409 µM]”. With CN(C)CCC=C1c2ccccc2C(C)(C)c2ccccc21 the “activity change, negative = inhibition” value was -8.36% (inactive). For C/C=C/C=C/C(=O)O, the “activity change, negative = inhibition” value was 3.89% (inactive). CCCOc1cc(N)ccc1C(=O)OCCN(CC)CC was tested, and the “activity change, negative = inhibition” value was 3.19% (inactive). C=CC1=C(C(=O)O)N2C(=O)[C@@H](NC(=O)/C(=N\O)c3csc(N)n3)[C@H]2SC1 (stereo in doubt) was tested, and the “activity change, negative = inhibition” value was -22.4% (inactive). In the case of CC(C)Cc1ccc([C@@H](C)C(=O)NS(C)(=O)=O)cc1, the “outcome” value is reported as “inactive”. CC(/C=C/C=C(\C)C(=O)O[C@@H]1O[C@H](CO[C@@H]2O[C@H](CO)[C@@H](O)[C@H](O)[C@H]2O)[C@@H](O)[C@H](O)[C@H]1O)=C\C=C\C=C(C)\C=C\C=C(/C)C(=O)O[C@@H]1O[C@H](CO[C@@H]2O[C@H](CO)[C@@H](O)[C@H](O)[C@H]2O)[C@@H](O)[C@H](O)[C@H]1O was tested, and the “activity change, negative = inhibition” value was -19.6% (inactive).
